From PubChem BioAssay AID1347131 (National Center for Advancing Translational Sciences (NCATS), 2019) come the findings set out here.

Out of some 410,000 compounds screened, about 2,000 (0.49%) were called active. About 8% were inconclusive and are not listed. This is one part of a sample in which actives are shown more often than they occur. Values without a mark were called inactive. Calls follow the shape of the full dose curve; tested in HEK293 reporter line.
Potency is read from the fitted curve at half-maximal effect.

A short description of this assay: qHTS Assay for Foot and Mouth Disease Virus Antivirals: Primary Screen against the MLPCN compound library. Also: nearly all actives have a fitted effect of over 55% in size. As to conditions: FMDV antiviral cell-based qHTS; series mostly up to 57.9 µM; activity, negative = inhibition: at the top concentration. Background: Quantitative high-throughput screening tests each substance at several concentrations.
With `C(=N\Nc1ccc2ccccc2n1)/c1ccc2c(c1)OCCO2`, the “activity, negative = inhibition” value is -52.8%.
The same measure, in the same setting: next, `COc1ccc(-c2cnc(SCC(=O)Nc3ccc4c(c3)OCO4)n2Cc2ccco2)cc1`: -34%; `CC(C)NC(=S)NN(c1ccccc1)c1ccccc1`: -35.6%.
Consider `O=C(c1ccc(=O)n(Cc2ccccc2)n1)N1CCN(C/C=C/c2ccccc2)CC1`, for which the Potency was 15.8 µM (active).
For the molecule `Cc1ccc(S(=O)(=O)Cc2cc(F)c([N+](=O)[O-])cc2[N+](=O)[O-])cc1`, the Potency is 15.8 µM (active).
Take `COc1cc(NC(=O)c2ccc3oc(=O)c(S(=O)(=O)c4ccccc4)cc3c2)cc(OC)c1`: the “activity, negative = inhibition” value is -26.9%.
Same read-out and setting: the result for `COc1ccc(CN2C(=O)NC(=O)/C(=C/c3ccoc3)C2=O)cc1` reads -38%.
Take `CC(C)(C)n1ncc2c(=O)n(Cc3c(Cl)cccc3Br)cnc21`: the “activity, negative = inhibition” value is -48.1%.
Same read-out and setting: the result for `CC(=O)NNC(=S)NC(=O)C(c1ccccc1)c1ccccc1` reads -36.8%.
Consider `CC(C)(C)n1ncc2c(=O)n(CC(=O)Nc3ccc(Cl)cc3)cnc21`, for which the “activity, negative = inhibition” value is -38.5%.
Still for that read-out and setting: the result for `O=C(NCc1ccccn1)c1ccccc1OCc1ccc(Cl)cc1Cl` reads -31.9%.
Turning to `CCCN(CCC)CCCNC(=O)C1CCCN(Cc2nc(-c3ccc(Cl)cc3)oc2C)C1` (centres undefined), the “activity, negative = inhibition” value is -26.9%.
Still for that read-out and setting: next, `Cc1nnc(SCC(=O)N2CCCC2)n1-c1ccc(F)cc1`: -42.8%; `Cc1ccc(/C=C/c2nc3ccccc3c(=O)n2CCc2ccccc2)cc1`: -32.9%.
`Cc1cccnc1NC(=O)c1cc2ccccc2oc1=O`: the Potency was 10 µM (active).
On to `Cc1cc(NC(=O)c2ccc(N(C)S(=O)(=O)c3ccccc3)cc2)no1`, for which the “activity, negative = inhibition” value is -30.5%.
On to `CCc1ccc2oc(-c3cc(N)ccc3Cl)nc2c1`, for which the Potency is 17.8 µM (active).
On to `COc1ccccc1OCCNC(=O)c1cc(C2CC2)nc2c1cnn2C(C)C`, for which the “activity, negative = inhibition” value was -40%.
For the molecule `CC(C)(C)n1ncc2c(=O)n(CC(=O)NCc3ccccc3)cnc21`, the Potency was 20 µM (active).
In the case of `CC[C@H]1c2[nH]c3ccc(C(C)C)cc3c2[C@@H]2CCN3C(=O)CCC[C@H]1[C@H]23`, the “activity, negative = inhibition” value is -33.7%.
In the case of `C=CCn1c(SCC(=O)Nc2cccnc2Cl)nnc1-c1ccccc1F`, the “activity, negative = inhibition” value is -44.1%.
For the molecule `Cc1cc(C)c2nc(C(F)(F)F)nc(N3CCN(C(=O)c4ccco4)CC3)c2c1`, the “activity, negative = inhibition” value is -37.6%.
As for `COc1cc(/C=C2\SC(=O)N(c3cccc(Cl)c3)C2=O)cc([N+](=O)[O-])c1O`, the “activity, negative = inhibition” value is -35%.
`Cc1cc(C)n2c(Nc3c(C)cccc3C)c(-c3ccccn3)nc2n1`: the “activity, negative = inhibition” value is -37.5%.
Same read-out and setting: next, `CC(=O)OC1CC2C(C)(C)C(O)CC[C@@]2(C)C2CC[C@@]3(C)C(c4ccoc4)OC(=O)C4OC43[C@]12C` (some centres undefined): -31.4%.
Same read-out and setting: the result for `CCOC(=O)c1cc(C)n(CC2CCC(C(=O)Nc3ccc(C(=O)OC)cc3)CC2)c1C` (centres undefined) reads -31.3%; that for `CCN(CC)S(=O)(=O)c1cccc(NC(=O)COC(=O)c2cncc(Br)c2)c1`, -37.1%.
As to `CN(C)c1ccc(N/C=C/C(=O)c2ccco2)cc1`, the Potency is 8.91 µM (active).
Take `CCOC1=C2CN(S(=O)(=O)c3ccc(C)cc3)[C@H](c3ccccc3)C[C@@H]2N(S(=O)(=O)c2ccc(C)cc2)[C@H](c2ccccc2)C1`: the “activity, negative = inhibition” value is -33%.
Still for that read-out and setting: the result for `Cc1ccc(-c2noc(CCC(=O)NCCN3CCc4ccccc4C3)n2)cc1` reads -32.9%; that for `COc1ccc(-c2noc(CCCOc3ccccc3)n2)cc1OC`, -34.9%.
With `CN(C)c1ccc(-c2nc3ccccc3c(=O)[nH]2)cc1`, the Potency is 20 µM (active).
For `COc1ccc(C)cc1NC(=O)CN(C)S(=O)(=O)c1cc(C)ccc1OC`, the “activity, negative = inhibition” value was -34.7%.
For the molecule `CCOC(=O)C1(Cc2ccccc2)CCN(Cc2cccn2-c2cccnc2)CC1`, the “activity, negative = inhibition” value is -33.3%.
With `O=C1NC(=O)N(Cc2ccccc2)C(=O)/C1=C\N1CCCc2ccccc21`, the “activity, negative = inhibition” value is -2.94%.
Still for that read-out and setting: next, `COCCn1c(C)cc(C(=O)COC(=O)c2ccc[nH]c2=O)c1C`: -45.2%.
Take `Nc1cccc2c1C(=O)N(CCOc1ccccc1F)C2=O`: the Potency is 15.8 µM (active).
On to `CCc1ccc2oc(-c3cc(N=Cc4cccc(OC)c4O)ccc3O)nc2c1`, for which the Potency is 20 µM (active).
Turning to `Cc1ccsc1C(=O)Nc1ccc2c(c1)OCCO2`, the Potency is 22.4 µM (active).
On to `Cc1ccc(S(=O)(=O)N(C)C)cc1NC(=O)CSc1nc2ccccc2[nH]1`, for which the “activity, negative = inhibition” value is -42%.
On the same count and under the same terms, the result for `COc1cccc2cc(-c3nc(-c4ccccc4F)no3)c(=O)oc12` reads -45.9%; that for `O=S(=O)(c1cccs1)N1CCN(CCc2ccccc2)CC1`, -43.5%; that for `CCOc1ccccc1CNC(=O)CSc1n[nH]c(-c2ccccc2)n1`, -36.7%.
Take `CC(=O)c1ccc(N2CCN(C(=O)CCCCn3c(=O)[nH]c4ccsc4c3=O)CC2)cc1`: the “activity, negative = inhibition” value is -34.1%.
As to `CCc1cccc(C)c1Nc1c(-c2ccccc2)nc2sccn12`, the “activity, negative = inhibition” value is -32%.
In the case of `Cc1cc(OCCOc2cccc3cccnc23)cc(C)c1Cl`, the “activity, negative = inhibition” value was -34.1%.
Turning to `Brc1ccc([C@H]2C=C[C@H]3CCCN4CC[C@H]2[C@@H]3[C@]42CO2)cc1`, the “activity, negative = inhibition” value is -43.9%.
`COc1ccc(/C=N/NC(=O)c2nonc2C)cc1`: the Potency was 11.2 µM (active).
As for `CCn1c(SCCOc2ccc(Cl)cc2)nnc1-c1cccs1`, the “activity, negative = inhibition” value was -32.5%.
In the case of `Cc1cc(-c2nc3cc(F)ccc3s2)ccc1N`, the Potency was 12.6 µM (active).
Consider `Cc1ccc(C(=O)Nc2ccc3c(c2)OCCO3)c(Cl)c1`, for which the Potency is 11.2 µM (active).
In the case of `N=c1oc2ccccc2cc1C(=O)Nc1ccccc1`, the Potency is 11.2 µM (active).
Turning to `COc1cccc(-n2c(/C=C\c3ccc(Cl)cc3)nc3ccccc3c2=O)c1`, the “activity, negative = inhibition” value was -32.4%.
Same read-out and setting: the result for `CCOc1ccc(S(=O)(=O)N2CCC(n3c(C)nc4cccnc43)CC2)cc1` reads -46.6%; that for `Cc1cc(NC(=O)c2ccc(S(=O)(=O)N3CCc4ccccc43)cc2)no1`, -32.7%.
For `CCCCC(CC)CNC(=O)c1ccc2c(=O)n(CCOC)c(=O)[nH]c2c1` (centres undefined), the “activity, negative = inhibition” value is -33.9%.
For `CS(=O)(=O)c1ccc(C(=O)OCC(=O)NCc2cccs2)cc1[N+](=O)[O-]`, the Potency was 25.1 µM (active).
Regarding `COc1ccc(-c2ccc(C(=O)N3CCN(C)CC3)c3occc23)c(C)c1`, the “activity, negative = inhibition” value is -36.9%.
As to `Brc1ccccc1CN1CCN(Cc2c[nH]c3ccccc23)CC1`, the “activity, negative = inhibition” value was -41.3%.
`Cc1ccc(NC(=O)CN2C(=O)NC3(CCCCC3C)C2=O)cc1S(=O)(=O)N1CCCCC1` (centres undefined): the “activity, negative = inhibition” value is -32.2%.
For `COc1cc(NC(=O)Cc2ccc(S(=O)(=O)N3CCOCC3)s2)c(OC)cc1Cl`, the “activity, negative = inhibition” value was -38.1%.
For `Cc1cccc(NC(=O)c2ccc3c(=O)n4c(nc3c2)CCCCC4)n1`, the Potency was 12.6 µM (active).
As to `COc1cccc(N2C(=O)C3C(C2=O)C3(c2ccccc2)c2ccccc2)c1` (centres undefined), the Potency was 14.1 µM (active).
As for `O=C(Nc1ccccc1)N1CCCN(c2ccc(C(F)(F)F)cn2)CC1`, the “activity, negative = inhibition” value was -41%.
Take `O=C(CCCCCN1C(=O)c2ccccc2C1=O)Nc1cccc(O)c1`: the “activity, negative = inhibition” value is -35.8%.
Still for that read-out and setting: next, `CCCCCn1c(NC(=O)c2ccco2)c(C(=O)OCC)c2nc3ccccc3nc21`: -41.5%.
Still for that read-out and setting: the result for `COc1ccc(CCN(C)C(=O)c2cc(S(=O)(=O)N3CCCCC3)ccc2Cl)cc1OC` reads -31%.
Turning to `COc1ccc(CCCc2nnc(SCC(=O)Nc3cccc(C)c3)o2)cc1`, the “activity, negative = inhibition” value was -33.1%.
On the same count and under the same terms, the result for `O=c1c2cnn(-c3ccccc3)c2ncn1Cc1ccccc1` reads -37.6%.
For the molecule `CC(C)[C@@H](C(=O)N1CCN(Cc2ccc3c(c2)OCO3)CC1)n1nnc2ccccc2c1=O`, the “activity, negative = inhibition” value is -39.5%.
For the molecule `COc1ccc(C(=O)Nc2onc3c2CCCC3)cc1`, the Potency is 12.6 µM (active).
On to `COc1ccc(Nc2ccc(N3C(=O)CC(C)C3=O)cc2[N+](=O)[O-])cn1` (centres undefined), for which the “activity, negative = inhibition” value is -35.4%.
Same read-out and setting: the result for `Cc1ccc(Cl)cc1NC(=O)c1cc2ccccc2cc1O` reads -20.1%.
With `COc1cccc2[nH]c3c(N4CCc5ccccc5C4)ncnc3c12`, the “activity, negative = inhibition” value was -33.4%.
Regarding `Cc1ccccc1-c1cnc2c(c1)C(=O)N([C@@H](C)CO)C[C@@H](C)[C@H](CN(C)Cc1ccccc1F)O2`, the “activity, negative = inhibition” value is -11.7%.
The same measure, in the same setting: next, `CCn1c2ccccc2c2cc(NC(=O)COc3ccc(C)c(C)c3)ccc21`: -31.2%.
On to `CCCCN1C[C@H](CSC)[C@@H](CC(=O)NC)C1=O`, for which the “activity, negative = inhibition” value is -6.84%.
For the molecule `COc1ccccc1C(CNC(=O)c1ccc(-c2ccccc2Cl)o1)N1CCCC1` (centres undefined), the “activity, negative = inhibition” value was -35.2%.
As for `O=C(N/N=C/c1cccc([N+](=O)[O-])c1)c1ccc(CN2CCOCC2)cc1`, the “activity, negative = inhibition” value is -38.8%.
For `COc1ccc(C(=O)NCC(=O)N2CC=C(c3ccccc3)CC2)cc1OC`, the “activity, negative = inhibition” value was -35.2%.
With `CN(C)N(Cc1ccccc1)C(=O)C(O)(c1ccccc1)c1ccccc1`, the “activity, negative = inhibition” value was -30.8%.
As for `COc1ccc2nc(C)cc(SCC(=O)N/N=C/c3c(OC)ccc4ccccc34)c2c1`, the “activity, negative = inhibition” value was -36.7%.
`CC(C)C(=O)N1CCN(c2nc(-c3ccccc3)c3c(c2C#N)CCCC3)CC1`: the Potency is 22.4 µM (active).
For `NC(=O)c1cccn(Cc2ccc(C(F)(F)F)cc2)c1=O`, the “activity, negative = inhibition” value is -36.5%.
On to `COc1cccc(C(=O)Nc2cccc(OCc3cc(=O)n4cccc(C)c4n3)c2)c1`, for which the “activity, negative = inhibition” value is -33.9%.
The same measure, in the same setting: next, `Nc1cc(-c2ccc(Br)cc2)nn1S(=O)(=O)c1ccccc1`: -33%; `CC(=O)N1CCc2cc(S(=O)(=O)CCC(=O)N3CCN(c4cc(C)ccc4C)CC3)ccc21`: -32.1%; `Cc1ccc(NC(=S)Nc2ccc3[nH]c(=O)[nH]c3c2)cc1`: -37.6%.
As for `CCCn1c(NC(=O)CCNC(=O)c2ccccc2Cl)nc2ccccc21`, the “activity, negative = inhibition” value was -36%.
For the molecule `Cc1cccc(C(=O)O/N=C(\N)c2ccccn2)c1`, the Potency is 8.91 µM (active).
As for `COc1cc(SC)ccc1C(=O)Nc1ccccn1`, the Potency was 17.8 µM (active).
On to `CC(=O)c1ccc(NC(=O)c2ccc(-c3nc(CSc4ccccc4)c(C)o3)cc2)cc1`, for which the “activity, negative = inhibition” value was -33.9%.
On the same count and under the same terms, next, `Cc1ccc(-c2ccnc3nc(Sc4ncc(C(F)(F)F)cc4Cl)nn23)cc1`: -40.4%.
For `O=S(=O)(N/N=C\c1ccc2c(c1)OCO2)c1ccc(Cl)cc1`, the “activity, negative = inhibition” value is 102%.
With `Cc1cccc(C)c1NC(=O)Cn1c(=O)n(Cc2ccco2)c(=O)c2ccc(C(=O)NC3CCCC3)cc21`, the “activity, negative = inhibition” value is -30.3%.
For the molecule `O=C(O)c1ccnc(Cl)c1`, the “activity, negative = inhibition” value is -30.7%.
Still for that read-out and setting: the result for `C/C(=N\NC(=O)c1cc(-c2cccs2)nc2ccccc12)c1ccccn1` reads -31.1%.
As for `CCc1noc(C)c1C(=O)Nc1nc(-c2ccc(Cl)cc2Cl)c(C)s1`, the “activity, negative = inhibition” value is -34.7%.
The same measure, in the same setting: the result for `O=C(OC(C(=O)Nc1ccc(Cl)cc1C(F)(F)F)c1ccccc1)c1c(Cl)cccc1Cl` (centres undefined) reads -33.4%.
